For 26 molecules, growth results are on record in PubChem BioAssay (NCI).

About 83,000 compounds went through this panel and 20% of them were active in at least one assay; those are over-represented in the sample as a whole.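 Assay: single dose, 48 h. Readout: percent growth (0 = no net growth; negative = cell death). Active: <10.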 Unmarked numbers belong to inactive results. The source made the active and inactive calls.

For this experiment, the system named is MDA-MB-468 breast. As to the kind of experiment: NCI-60 one-dose screen, 48 h (100 = growth as untreated, 0 = no growth, -100 = all killed). The settings on record: 10 µM unless noted.
Take `CC(=O)c1ccc(C)cc1`: the growth is 98.4%.
The result for `Cn1c2c(Cl)c(Cl)ccc2c2c(C#N)c[nH]c(=O)c21` reads 111%; that for `CCOC(=O)c1ccc[nH]1`, 100%.
The figure for `COc1cc(Nc2nc(N[C@H]3CCCC[C@@H]3N)nc3cc[nH]c(=O)c23)cc(OC)c1` is -24.5% (active).
The result for `Cn1ccnc1C(=O)/C=C/c1ccc(CNC(=O)c2c(F)c(F)c(F)c(F)c2F)cc1` reads 26.8%; that for `COc1ccc(C(=O)/C=C/c2c(Cl)nc3c(c(C)nn3-c3ccccc3)c2-c2ccc(Br)cc2)cc1`, 103%; that for `CCCCc1ccc(C(N)=O)nc1`, 85%.
As for `c1ccc2cc(Cn3c(-c4ccc5ccccc5c4)[n+](Cc4ccc5ccccc5c4)c4ccccc43)ccc2c1`, the growth was -42.9% (active).
The result for `CCCCN1CCCn2c1nc1c2c(=O)n(CCC)c(=O)n1CCC` reads 101%; that for `COc1cc2c(c3c1c(=O)c1cccc(F)c1n3C)C=CC(C)(C)O2`, 42.7%; that for `CC(=O)OC[C@@]12Oc3c(cccc3-c3ccc(O)c4c3O[C@]3(COC(C)=O)C(=C4O)C(=O)C[C@H](C)[C@@H]3OC(C)=O)C(O)=C1C(=O)C[C@H](C)[C@@H]2OC(C)=O`, -30.2% (active).
Consider `Cc1cc(OI)c(C(C)C)cc1-c1cc(C(C)C)c(OI)cc1C`, for which the growth was 108%.
Take `Clc1cc(Cl)cc(-c2cnc3nonc3n2)c1`: the growth is 82%.
The figure for `CCCCCCCCCCCCNC(=O)[C@H]1CSC(c2cc(Br)cs2)N1` (stereo partly specified) is -48.7% (active); for `Cc1nc(NC(=O)NC2CCCCC2)sc1C(=O)NN` it is 97.3%; for `NC1=C(c2nn[nH]n2)C(c2ccccc2Cl)c2ccc3ccccc3c2O1` (stereo unspecified) it is 55.3%.
The figure for `O=C(Nc1ccc(OS(=O)(=O)c2ccc(F)cc2)cc1)c1ccc(Cl)cc1` is 98%; for `CC1(C)CC[C@]2(CO)CC[C@]3(C)[C@H](CC[C@@H]4[C@@]5(C)CCCNC(C)(C)[C@@H]5CC[C@]43C)[C@H]2[C@H]1O` it is 71.3%.
The figure for `Nc1n[nH]c2cccc(C#Cc3cccc(C(=O)Nc4cc(CN5CCOCC5)cc(C(F)(F)F)c4)c3)c12` is 89.7%.
`CC(C)=CCC[C@](C)(O)[C@H]1CC[C@]2(C)[C@@H]1CC[C@@H]1[C@@]3(C)CC[C@H](N)C(C)(C)[C@@H]3CC[C@]12C`: the growth is 62%.
The figure for `COc1cc(-c2cnc3nonc3n2)c(OC)c2c1OCO2` is 83.5%; for `COC(=O)c1nc(-c2ccc(C)cc2)oc1S(=O)(=O)N1CCN(c2oc(-c3ccccc3)nc2C#N)CC1` it is 93.9%; for `COc1cc2c(O)n(CCCN3CCOCC3)c3c4cnc5cccc(c(=O)c3c2cc1OC)c54` it is 47.1%.
The figure for `C[C@@H]1CC[C@@H]2[C@@H]1[C@H](OC(=O)/C=C/c1ccccc1)[C@]1(C3CCCCC3)C[C@@H](NC(=O)CO)[C@@]2(C)O1` is 115%; for `C#Cc1nc2ccccc2c(=O)[nH]1` it is -46.9% (active).
The figure for `Cc1nc2ncc(-c3ccc4ncnc(NCc5ccccc5)c4c3)cc2[nH]1` is 11.1%.
